The text below walks through data of PubChem BioAssay (Tox21).

Unmarked numbers belong to inactive results. Records with an inconclusive call do not appear. The source made the active and inactive calls. Unless noted, calls follow the shape of the dose curve; as a rule, active = well fitted curve in the direction sought with a large enough effect in the repeat runs; inconclusive = weak or mixed curves; inactive = no such curve, though single readings can be large; an effect the other way counts as inactive or inconclusive.

Assay [1] in a line: qHTS assay for small molecule agonists of the p53 signaling pathway (AID 651631; calls by dose curve; also: nearly all actives have a fitted effect of over 15% in size). An outline of the steps: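 Quantitative high-throughput format: 4,000 p53RE-bla HCT-116 cells/well, 5 h pre-incubation, 16 h compound exposure at 37 °C, 2 h room-temperature substrate step, fluorescence intensity measured.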
On the technique in general: Quantitative high-throughput screening tests each substance at several concentrations.

Assay [2] is described as follows: qHTS assay for small molecules that induce genotoxicity in human embryonic kidney cells expressing luciferase-tagged ATAD5 (AID 651632). Also: nearly all actives have a fitted effect of over 15% in size. In outline:
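Cells were seeded at 2,000 per well, dosed with compound, and incubated 16 hr at 37C in 5% CO2. Luciferase activity was then quantified after a 30 min room-temperature incubation with Amplite.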

Assay [3] is described as follows: qHTS assay for small molecule agonists of the p53 signaling pathway - cell viability (AID 651633; calls by dose curve;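 also: p53RE-bla HCT reporter cells with a stable beta-lactamase p53 reporter; nearly all actives have a fitted effect of over 30% in size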). An outline of the steps:
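p53RE-bla cells, seeded at 4,000 per well and rested 5 h at 37 C/5% CO2, received compounds in DMSO for 16 h at 37 C. CellTiter-Glo was then added, and luminescence was read after 30 min at room temperature to gauge cytotoxicity.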

The nature of assay [4]: qHTS assay for small molecules that induce genotoxicity in human embryonic kidney cells expressing luciferase-tagged ATAD5 - cell viability (AID 651634; calls by dose curve; also: nearly all actives have a fitted effect of over 25% in size). In outline: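 Cells (HEK293T, luciferase-tagged ATAD5) are seeded at 2,000 per well, dosed with compound or DMSO vehicle, and incubated 15.5 hr at 37C and 5% CO2. CellTiter-Fluor is added for 30 min before fluorescence is measured.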

A short description of assay [5]: qHTS assay for small molecule disruptors of the mitochondrial membrane potential - cell viability (AID 720634; calls by dose curve;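 also: human HepG2 liver cancer cells; nearly all actives have a fitted effect of over 20% in size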). In outline: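 Cytotoxicity was measured by ATP quantitation in HepG2 wells that had first been treated with compound for 1 hr and stained with m-MPI dye; CellTiter-Glo incubation was 30 min at room temperature.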
A short description of assay [6]: qHTS assay for small molecule disruptors of the mitochondrial membrane potential (AID 720635). Also: potency is read from the fitted curve at half-maximal effect. An outline of the steps: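 HepG2 cells (2,000/well) attached overnight at 37C, then took compound for 1 hr at 37C, 5% CO2. Mito-MPS dye was added for 30 min; fluorescence was read at 490/535 nm (monomers) and 540/590 nm (aggregates).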
Assay [7] in a line: qHTS assay to test for compound auto fluorescence at 590 nm (red) in HepG2 cells (AID 720674). In outline: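 Intrinsic compound fluorescence in the red window (Ex/Em 540/590 nm) is measured in attached HepG2 cells exposed for 1 hr, DMSO vehicle as baseline, benchmarked to Rose Bengal sodium.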
Assay [8] in a line: qHTS assay to test for compound auto fluorescence at 460 nm (blue) in HEK293 cells (AID 720678). In outline:
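HEK293 cells (2,000 per well, medium with 10% dialyzed FBS) attached for 4-5 hr at 37C, then received compound and stood overnight at 37C, 5% CO2. Blue fluorescence was read at Ex/Em 405/460 nm and expressed relative to triamterene.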

Assay [9] is described as follows: qHTS assay to test for compound auto fluorescence at 590 nm (red) in HEK293 cells (AID 720679). An outline of the steps: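 HEK293 cells (2,000/well, medium with 10% dialyzed FBS) attached for 4-5 hr at 37C, received 23 nL compound and were incubated overnight at 37C, 5% CO2. Red fluorescence was then read at 540/590nm Ex/Em, referenced to Rose Bengal sodium.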
Assay [10] is described as follows: qHTS assay to test for compound auto fluorescence at 535 nm (green) in HEK293 cells (AID 720680).
Assay [11] in a line: qHTS assay to test for compound auto fluorescence at 460 nm (blue) in HEK293 cell free culture (AID 720681). An outline of the steps: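 Test compounds were pinned into cell-free culture medium (DMEM with 10% FBS) and fluorescence was read directly at Ex/Em 405/460 nm. Signals were expressed as fluorescence equivalents of triamterene, with DMSO vehicle as control.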
A short description of assay [12]: qHTS assay to test for compound auto fluorescence at 535 nm (green) in HEK293 cell free culture (AID 720682). An outline of the steps: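 Measurement is a direct plate read of green fluorescence (485 nm in, 535 nm out) after compound addition to serum-supplemented DMEM lacking cells, with fluorescein used to express intensities.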
The nature of assay [13]: qHTS assay to test for compound auto fluorescence at 590 nm (red) in HEK293 cell free culture (AID 720683). An outline of the steps:
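Tox21 10K library compounds were pinned into cell-free DMEM with 10% FBS and fluorescence was read at excitation 540 nm. Activity is expressed as Rose Bengal sodium equivalency.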

Assay [14] is described as follows: qHTS assay to test for compound auto fluorescence at 590 nm (red) in HepG2 cell free culture (AID 720684). An outline of the steps:
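Readout: intrinsic compound fluorescence at 590 nm emission after 540 nm excitation, scaled to Rose Bengal sodium. Matrix was cell-free MEM with 10% FBS; DMSO vehicle wells served as control.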

A short description of assay [15]: qHTS assay to test for compound auto fluorescence at 460 nm (blue) in HepG2 cell free culture (AID 720685). In outline:
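Cell-free plates of MEM plus 10% FBS received 23 nL compound or DMSO vehicle; blue-channel (405/460 nm) intensity scored against triamterene as reference fluorophore.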

A short description of assay [16]: qHTS assay to test for compound auto fluorescence at 535 nm (green) in HepG2 cell free culture (AID 720686).
Assay [17] is described as follows: qHTS assay to test for compound auto fluorescence at 460 nm (blue) in HepG2 cells (AID 720687). An outline of the steps: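 Cells (2,000/well in MEM with 10% FBS) attached overnight at 37 C, then were exposed to compound or DMSO for 1 hr at 37 C, 5% CO2. Fluorescence read at Ex/Em 405/460 nm, expressed as triamterene-equivalent signal.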
Assay [18] concerns the target Glucocorticoid receptor (Homo sapiens) (UniProt P04150). Kind of assay: qHTS assay to identify small molecule agonists of the glucocorticoid receptor (GR) signaling pathway (AID 720691; active = well fitted activation curve with a large enough effect in the signal ratio in the repeat runs, not every such curve was filed as active; the % refers to the signal ratio). As to conditions: GR-bla HeLa, beta-lactamase reporter ratio, 18 h; activation: at 62.4 µM (top of the series) unless noted. In outline:
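Steps: seed GR-bla HeLa cells, incubate 4 h at 37 C/5% CO2; pin-transfer DMSO-dissolved compounds; incubate 18 h at 37 C; add LiveBLAzer B/G FRET substrate; after 2 h at room temperature, measure fluorescence.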

For assay [19] the target is unchanged. Kind of assay: qHTS assay to identify small molecule antagonists of the glucocorticoid receptor (GR) signaling pathway (AID 720692; active = well fitted inhibition curve with a large enough effect in the signal ratio in the repeat runs, not every such curve was filed as active; the % refers to the signal ratio). An outline of the steps: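 Antagonism was scored as loss of dexamethasone-driven (5 nM final) reporter signal in HeLa cells bearing a glucocorticoid response element–beta-lactamase construct, after 18 h compound exposure at 37 C and 2 h FRET substrate loading.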

The nature of assay [20]: qHTS assay to test for compound auto fluorescence at 535 nm (green) in HepG2 cells (AID 720675).

Chain of Glucocorticoid receptor (Homo sapiens) (P04150 whole entry, looked up): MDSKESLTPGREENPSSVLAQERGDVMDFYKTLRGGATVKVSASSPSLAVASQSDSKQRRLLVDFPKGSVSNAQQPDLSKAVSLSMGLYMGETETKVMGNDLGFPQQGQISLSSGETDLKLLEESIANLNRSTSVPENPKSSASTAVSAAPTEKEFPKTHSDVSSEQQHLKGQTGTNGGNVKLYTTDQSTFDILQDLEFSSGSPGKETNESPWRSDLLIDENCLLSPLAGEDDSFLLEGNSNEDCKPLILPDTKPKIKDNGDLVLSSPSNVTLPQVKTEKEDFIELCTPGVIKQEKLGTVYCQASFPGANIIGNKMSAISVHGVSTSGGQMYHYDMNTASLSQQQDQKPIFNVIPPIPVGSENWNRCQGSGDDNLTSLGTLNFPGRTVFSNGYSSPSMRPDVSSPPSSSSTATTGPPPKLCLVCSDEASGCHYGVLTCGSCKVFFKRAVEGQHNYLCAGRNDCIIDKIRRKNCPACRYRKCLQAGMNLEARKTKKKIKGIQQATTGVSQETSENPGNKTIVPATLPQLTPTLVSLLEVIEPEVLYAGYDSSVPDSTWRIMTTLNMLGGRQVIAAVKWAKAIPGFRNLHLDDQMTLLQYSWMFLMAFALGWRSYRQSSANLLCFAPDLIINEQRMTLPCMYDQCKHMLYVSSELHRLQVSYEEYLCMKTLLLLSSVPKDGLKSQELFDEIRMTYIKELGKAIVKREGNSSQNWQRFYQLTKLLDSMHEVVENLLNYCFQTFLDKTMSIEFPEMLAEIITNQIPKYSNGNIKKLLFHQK

For `Cc1ncc(CO)c(C=O)c1O`, the Potency result in assay [1], in assay [2], in assay [3], in assay [4], in assay [5] and in assay [6] was “inactive” throughout. The Potency entry in [7], in assay [9], in assay [13], in assay [14], in [16] and in assay [18] was “inactive” each time. The Potency entry in [19] is “inactive”. In addition, the result in assay [8], in assay [10], in assay [11], in assay [12], in assay [15] and in assay [17] was inactive.
For the compound `O=C(OCCCCCCOC(=O)c1ccccc1)c1ccccc1`, the Potency result in [1], in [2], in [3], in assay [4], in [5] and in assay [6] was “inactive” each time. In addition, the Potency entry in assay [20], in assay [9], in assay [13], in assay [14], in assay [16] and in [18] was “inactive” throughout. In [19], the Potency result is “inactive”. Also, the compound was called inactive in assay [8], in assay [10], in [12], in assay [15] and in assay [17].
As for `C[N+]1(CC2COC(c3ccccc3)(C3CCCCC3)O2)CCCCC1` (centres undefined), the Potency result in assay [1], in assay [2], in assay [3], in [4], in assay [5] and in assay [6] was “inactive” throughout. The Potency entry in assay [7], in [20], in assay [13], in assay [14], in assay [16] and in [18] was “inactive” throughout. Also, the call in assay [8], in assay [10], in [11], in [15] and in assay [17] was inactive.
On to `CN(C)c1ccc(CCO)cc1`, for which the Potency result in [1], in [2], in assay [3], in assay [4], in assay [5] and in assay [6] was “inactive” in each case. The Potency entry in [7], in assay [20], in assay [9], in [13], in assay [14] and in assay [16] was “inactive” in each case. Besides, the result in assay [8], in assay [10], in assay [12], in assay [15] and in [17] was inactive.
Turning to `C[C@@H]1C[C@H]2O[C@@]3(O[C@@H]2C(C)(C)O)[C@H](O)[C@@]2(C)[C@@H]4CC[C@H]5C(C)(C)[C@@H](O[C@@H]6OC[C@@H](O)[C@H](O)[C@H]6O)CC[C@@]56C[C@@]46CC[C@]2(C)[C@@H]13`, the Potency result in assay [1], in assay [2], in [3], in assay [4], in [5] and in assay [7] was “inactive” in each case. Further, the Potency result in assay [20], in assay [13], in assay [14], in assay [16] and in assay [18] was “inactive” in each case. Also, the Potency in [6] is 5.38 µM (active). The compound was called inactive in [8], in assay [10], in assay [11], in assay [12] and in assay [17].
In the case of `C/C=C/C=C/CO`, the Potency result in assay [1], in assay [2], in assay [3], in assay [4], in [5] and in [6] was “inactive” each time. In addition, the Potency entry in assay [20], in assay [9], in assay [14], in [16], in [18] and in assay [19] was “inactive” each time. Besides, the result in assay [8], in assay [10], in [12], in assay [15] and in assay [17] was inactive.
For `NCC(=O)O`, the Potency result in assay [1], in [2], in assay [3], in [4], in assay [5] and in assay [6] was “inactive” each time. Further, the Potency entry in [7], in [20], in assay [9], in assay [13], in assay [14] and in assay [16] was “inactive” throughout. Moreover, the Potency result in [18] and in [19] was “inactive” in each case. The outcome in assay [8], in assay [10], in assay [12], in assay [15] and in [17] was inactive.
